Measured values as given in the supplement of paper PMC10646978.
± gives the standard deviation.

What was measured:
Conditions in all cases: modulator concentration 10 µM
[1] = system: RAW-Dual (murine macrophage reporter line); assay: NF-kB reporter (SEAP) activity fold change vs agonist alone; higher = enhanced NF-kB activity
How it was run: (§1)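 Overnight stimulation with a PRR agonist followed pre-incubation for 1 hour at 37 °C with compound at 10 μM final. This was done in RAW-Dual murine macrophage reporter cells seeded at 50 000 per well in 384-well plates. NF-κB (SEAP, QUANTI-Blue absorbance at 620 nm) and IRF (Lucia luciferase, QUANTI-Luc luminescence) were read from the supernatant. Each reporter's fold change relative to the mean agonist-only control on the same plate was averaged over replicate plates.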

[2] = system: RAW-Dual (murine macrophage reporter line); assay: IRF reporter (Lucia luciferase) activity fold change vs agonist alone; higher = enhanced IRF activity
How it was run: as §1

[3] = system: RAW-Dual (murine macrophage reporter line); assay: viability score (confluency relative to resting cells, overnight) (fraction); higher = more viable, active = viable (0.7 or more)
How it was run: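 RAW-Dual macrophages in 384-well plates were exposed overnight to compound at 10 μM final. Confluency was imaged with IncuCyte, and two confluency masks were generated with IncuCyte software over all imaged wells. The viability score is confluency expressed relative to resting cells. Compounds were called viable if both masks exceeded 70% of resting cells.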

[4] = agonist: CpG ODN 1826 0.5 ug/mL

Row | Compound | NF-kB reporter [1, 4] | NF-kB reporter ([1]; agonist: LPS 0.1 ug/mL) | NF-kB reporter ([1]; agonist: MPLA […]) | IRF reporter ([2]; agonist: 3'3'-cGAMP 10 ug/mL) | IRF reporter ([2]; agonist: LPS 0.1 ug/mL) | IRF reporter ([2]; agonist: MPLA […]) | viability score [3]
1 | CC(C)Nc1cc(-c2c[nH]c(C(=O)N[C@H](CO)c3cccc(Cl)c3)c2)c(Cl)cn1 | 0.208 ± 0.012 | 0.0734 ± 0.0045 | 0.158 ± 0.01 | 0.677 ± 0.022 | 1.46 ± 0.12 | 0.62 ± 0.093 | 0.742 (active)
2 | CCNC(=O)CCC/C=C\C[C@@H]1[C@@H](/C=C/C(O)CCc2ccccc2)[C@@H](O)C[C@@H]1O (some centres undefined) | 0.953 ± 0.059 | 0.965 ± 0.076 | 0.953 ± 0.041 | 0.994 ± 0.055 | 0.961 ± 0.061 | 0.95 ± 0.1 | 1.01 (active)
3 | CC(C)NC(=N)NC(=N)Nc1ccc(Cl)cc1 [Prestw-999] | 0.806 ± 0.053 | 1.33 ± 0.1 | 1.27 ± 0.087 | 0.994 ± 0.059 | 1.18 ± 0.12 | 0.954 ± 0.3 | 0.994 (active)
4 | Cc1cn[nH]c1 | 0.122 ± 0.015 | 0.0449 ± 0.0036 | 0.154 ± 0.0086 | 0.685 ± 0.032 | 1.81 ± 0.19 | 2.85 ± 0.43 | 0.702 (active)
5 | Cc1c(-c2ccccc2)nc2ccccc2c1C(=O)N1CCCC1 | 1.09 ± 0.095 | 1.13 ± 0.087 | 1.1 ± 0.069 | 1.01 ± 0.035 | 1.62 ± 0.18 | 1.24 ± 0.13 | 1.01 (active)
6 | COCCCNC(=O)C1CCCN(c2ccc(Sc3ccc(Br)cc3)nn2)C1 (centres undefined) | 0.99 ± 0.1 | 1.1 ± 0.095 | 1.15 ± 0.11 | 0.84 ± 0.03 | 0.966 ± 0.076 | 0.779 ± 0.2 | 0.993 (active)
7 | COc1ccc(-c2csc(NC(=O)C3CC3)n2)cc1 | 1.1 ± 0.064 | 0.958 ± 0.078 | 1.05 ± 0.032 | 0.876 ± 0.032 | 1.05 ± 0.08 | 1.13 ± 0.26 | 0.988 (active)
8 | CCOc1cccc2sc(N(CCCN(C)C)C(=O)c3ccc(Cl)s3)nc12.Cl | 0.938 ± 0.042 | 1.06 ± 0.19 | 0.898 ± 0.12 | 0.747 ± 0.093 | 0.989 ± 0.26 | 0.954 ± 0.38 | 0.917 (active)
9 | Cc1cc(OCC(=O)Nc2ccccc2-c2ccccc2)ccc1Br | 0.776 ± 0.073 | 0.888 ± 0.06 | 0.972 ± 0.099 | 1.03 ± 0.048 | 1.47 ± 0.087 | 1.55 ± 0.13 | 0.997 (active)
10 | CN1CCN(CCOc2cc(OC3CCOCC3)c3c(Nc4c(Cl)ccc5c4OCO5)ncnc3c2)CC1 | 0.135 ± 0.02 | 1.48 ± 0.29 | 1.99 ± 0.11 | 0.395 ± 0.012 | 0.597 ± 0.13 | 0.983 ± 0.17 | 0.886 (active)
11 | CC1CCN(c2nccnc2Oc2ccc(C(=O)N3CCN(c4ccc(F)cc4)CC3)cc2)CC1 | 0.803 ± 0.071 | 1.1 ± 0.062 | 0.709 ± 0.047 | 0.684 ± 0.032 | 1.26 ± 0.18 | 1.11 ± 0.07 | 0.964 (active)
12 | CC#CC(=O)N1CCC[C@H]1c1nc(-c2ccc(C(=O)Nc3ccccn3)cc2)c2c(N)nccn12 | 0.946 ± 0.24 | 1.03 ± 0.077 | 0.876 ± 0.068 | 0.575 ± 0.019 | 1.02 ± 0.11 | 1.03 ± 0.15 | 0.736 (active)
13 | Cn1nc(CNC(=O)c2cccc3ccccc23)cc1C1CC1 | 1.18 ± 0.067 | 0.852 ± 0.065 | 0.963 ± 0.025 | 0.833 ± 0.031 | 1.06 ± 0.059 | 0.962 ± 0.15 | 0.817 (active)
14 | CCC1SC(=NN=Cc2cccc3ccccc23)NC1=O (centres undefined) | 1.08 ± 0.14 | 0.974 ± 0.087 | 0.972 ± 0.044 | 0.92 ± 0.034 | 1.01 ± 0.085 | 0.974 ± 0.2 | 1 (active)
15 | Cc1nc2n(c(=O)c1CCN1CCC(c3noc4cc(F)ccc34)CC1)CCCC2O (centres undefined) | 1.11 ± 0.27 | 1.14 ± 0.071 | 0.997 ± 0.11 | 0.902 ± 0.038 | 1.26 ± 0.14 | 1.14 ± 0.11 | 1 (active)
16 | CC(=O)Nc1ccc(NC(=O)COc2ccc(Br)c(C)c2)cc1 | 0.902 ± 0.15 | 1.09 ± 0.097 | 0.95 ± 0.087 | 0.997 ± 0.026 | 1.27 ± 0.36 | 1.22 ± 0.17 | 1.01 (active)
17 | Cc1ccc(OCCCOc2cccc3cccnc23)c(C)c1 | 0.854 ± 0.11 | 1.1 ± 0.073 | 1.62 ± 0.11 | 0.932 ± 0.07 | 1.26 ± 0.14 | 2.82 ± 0.39 | 0.895 (active)
18 | CCc1cc(=O)oc2cc(OCC(=O)OC(C)C)ccc12 | 0.827 ± 0.064 | 0.857 ± 0.042 | 1.11 ± 0.096 | 1.04 ± 0.048 | 1.44 ± 0.096 | 1.73 ± 0.24 | 1 (active)
19 | O=S(=O)(Cc1cccc(F)c1)N1C2CCC1CC(Oc1cccnc1)C2 (centres undefined) | 1.18 ± 0.07 | 1.1 ± 0.099 | 1.04 ± 0.054 | 0.986 ± 0.04 | 1.06 ± 0.052 | 1.04 ± 0.1 | 1 (active)
20 | Br.CN(C)CCCC1(c2ccc(F)cc2)OCc2cc(C#N)ccc21 (centres undefined) | 0.81 ± 0.12 | 1.02 ± 0.29 | 0.95 ± 0.07 | 0.801 ± 0.043 | 1.37 ± 0.4 | 1.39 ± 0.24 | 0.979 (active)
21 | Cc1cccc(CSc2nn3c(=O)c(C)nnc3s2)c1 | 1.06 ± 0.086 | 0.937 ± 0.1 | 0.907 ± 0.085 | 0.925 ± 0.031 | 1.25 ± 0.2 | 1.26 ± 0.25 | 1.01 (active)
22 | COc1ccc(N(CC(=O)Nc2ccccc2C(F)(F)F)S(C)(=O)=O)cc1 | 0.711 ± 0.14 | 0.672 ± 0.27 | 0.795 ± 0.17 | 0.723 ± 0.074 | 1.03 ± 0.14 | 0.962 ± 0.13 | 0.992 (active)
23 | CCN(CC)C(=O)N1CCN(C)CC1 [Prestw-284] | 1.02 ± 0.063 | 1.03 ± 0.064 | 0.96 ± 0.062 | 0.974 ± 0.034 | 1.41 ± 0.24 | 1.28 ± 0.14 | 0.99 (active)
24 | CCCCCCOc1ccc(OC(=O)c2ccc(OC)cc2)cc1 | 0.826 ± 0.073 | 0.856 ± 0.072 | 0.913 ± 0.089 | 0.95 ± 0.037 | 1.37 ± 0.21 | 1.62 ± 0.26 | 1.04 (active)
25 | CC1CC(C)CN(S(=O)(=O)CCCOc2ccc3c(c2)OCO3)C1 (centres undefined) | 1.05 ± 0.06 | 1.04 ± 0.064 | 1.01 ± 0.061 | 0.906 ± 0.03 | 1.24 ± 0.09 | 1.05 ± 0.14 | 0.956 (active)
26 | c1ccc(CCn2c3ccccc3c3nnc(SCCN4CCCCC4)nc32)cc1 | 0.232 ± 0.018 | 1.05 ± 0.061 | 1.02 ± 0.061 | 0.81 ± 0.075 | 1.57 ± 0.17 | 1.57 ± 0.11 | 1.01 (active)
27 | CC[C@@H]1C(=O)N(C)c2cnc(Nc3ccc(C(=O)N[C@H]4CC[C@H](N5CCN(CC6CC6)CC5)CC4)cc3OC)nc2N1C(C)C | 0.553 ± 0.077 | 1.22 ± 0.31 | 4.21 ± 0.23 | 0.0547 ± 0.0068 | 0.0624 ± 0.0084 | 0.138 ± 0.012 | 0.018 (inactive)
